Keap1 Nrf2 FP: disrupts human Keap1 binding to Nrf2 peptide; inhibition, % at 9.4 µM; AID 504523; Keap1 Kelch-Nrf2 peptide fluorescence polarization, 1536-well; Q14145; actives 0.15% (n = 340,000); in the data active = inhibition above about 12%;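 note: human Keap1 Kelch domain with fluorescein labeled Nrf2 9mer peptide probe; 0% = neutral control wells and 100% = peptide positive control; higher means more block of Keap1 binding to Nrf2 peptide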
eLon inh: E. coli protease La inhibition. actives 0.42% (n = 360,000). AID 602123. purified E. coli Lon protease, fluorescence polarization. P0A9M0. inhibition, % at 7.94 µM; in the data active = inhibition above about 13%, passing the limit was not always enough;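 note: 0% = enzyme with probe and DMSO and 100% = no enzyme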
GLD-1 RNA inh: GLD-1-TGE RNA interaction inhibition (C. elegans) | Q17339 | purified GLD-1 + fluorescein TGE RNA, fluorescence polarization | inhibition, % at 5.96 µM | actives 0.44% (n = 320,000) | AID 2280;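 active = percent inhibition above a per-plate cutoff, the plate mean of test compounds plus 3 SD, cut at about 30% in these data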;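 note: 0% = DMSO wells with GLD-1 and probe and 100% = wells lacking GLD-1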
MCL1-BIM inh: MCL1-BIM-BH3 interaction inhibition (human); actives 0.68% (n = 320,000); Q07820; GST-MCL1 / FITC-Bim-BH3 fluorescence polarization; inhibition, % at 10.9 µM; AID 2057;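 active = inhibition above the mean inhibition of all tested compounds plus 3 SD, set per campaign, cut at about 40% in these data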;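 note: 0% = DMSO wells and 100% = unlabeled Bim-BH3 peptide control; higher means more loss of mP so more displacement of Bim peptide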
Target sequence (Q07820 whole entry, looked up): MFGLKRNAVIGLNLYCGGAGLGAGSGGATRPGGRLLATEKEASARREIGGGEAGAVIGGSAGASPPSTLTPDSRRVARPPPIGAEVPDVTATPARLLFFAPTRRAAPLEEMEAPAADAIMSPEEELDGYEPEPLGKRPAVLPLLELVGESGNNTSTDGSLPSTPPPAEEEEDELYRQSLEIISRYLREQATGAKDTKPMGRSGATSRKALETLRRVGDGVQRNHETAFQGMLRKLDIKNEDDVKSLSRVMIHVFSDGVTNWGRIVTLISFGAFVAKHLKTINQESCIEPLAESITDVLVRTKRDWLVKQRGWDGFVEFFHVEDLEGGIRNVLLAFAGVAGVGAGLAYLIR
C-LANA FP: blocks KSHV LANA C-terminal domain binding to DNA. MBP-C-LANA/FAM-LBS DNA binding, fluorescence polarization. inhibition, % at 9 µM. actives 0.078% (n = 340,000). AID 504423;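 active = highest replicate inhibition at or above 60% at 9 µM, even if other replicates fall short; inactive = all replicates below 60% inhibition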;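 note: 0% = neutral control wells and 100% = 4 µM acridine orange control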
BCLXL inh: inhibitors of human Bcl-xL. Q07817. GST-Bcl-xL / FITC-Bim BH3 peptide fluorescence polarization. inhibition, % at 10.9 µM. actives 0.7% (n = 320,000);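 active = inhibition above the mean of all tested compounds plus 3 SD, cutoff set per campaign, cut at about 30% in these data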;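 note: 0% = DMSO wells and 100% = unlabeled Bim-BH3 peptide competitor; inhibitors lower millipolarization by displacing the labeled peptide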
eLon confirm: confirmation of E. coli Lon protease inhibitors | shares compounds with eLon inh | purified E. coli Lon, fluorescence polarization | inhibition, % at 7.94 µM | actives 31% (n = 1,400) | AID 602230; in the data active = inhibition above about 16%;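 note: 0% = enzyme with probe and DMSO and 100% = no enzyme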
Active calls of the source: *; . = no result given; + = active, no number. A selection: hits, their analogues and other compounds. The true share with any hit is near 1.3%.

SMILES | Keap1 Nrf2 FP | eLon inh | GLD-1 RNA inh | MCL1-BIM inh | C-LANA FP | BCLXL inh | eLon confirm
Cc1cc(C)n(-c2nc3ccccc3nc2NCCc2ccccc2)n1 | -6 | -9 | 1 | -2 | 0 | 2 | .
CCN(CC)C(=O)CSc1nnc(COc2ccc(OC)cc2)n1N | 1 | -1 | -3 | 1 | 1 | 6 | .
CCCCOC(=O)/C=C/c1ccc(OC(=O)OC)c(OC(=O)OC)c1 | -4 | 28* | 1 | 4 | 2 | 2 | -30
COc1ccc2nc(N3CCC(C)CC3)c(C#N)cc2c1 | 1 | 15* | 21 | 24 | 1 | 27 | 23*
COc1ccc(NC(=O)Nc2ccc(OCc3ccccc3)cc2)cn1 | 1 | 25* | . | . | 15 | . | 25*
O=C(Cc1sc(-c2ccccc2)nc1-c1ccccc1)Nc1ccccc1 | -3 | 16* | 7 | -5 | 0 | 3 | 9
COc1cc(NCCCC(C)N)c2ncccc2c1 (stereo unspecified) | 5 | 44* | . | . | -1 | . | 4
CN1C(=O)CC(Nc2cccc3cccc(N)c23)C1=O (stereo unspecified) | -3 | 21* | 2 | 15 | 2 | 9 | 8
CCOC(=O)C1CCCN(C(=O)c2ccc(S(=O)(=O)Nc3ccccc3OC)cc2)C1 (stereo unspecified) | 1 | 21* | 4 | 2 | 0 | 3 | -11
CC(C)Cn1c(NCCN(C)C)nc2c1c(=O)[nH]c(=O)n2C | 1 | 24* | 4 | -1 | 0 | 3 | 1
S=c1[nH]nc(-c2ccccn2)n1/N=C/c1ccc(Cl)cc1 | 2 | 18* | -8 | -28 | 4 | -26 | -2
COc1ccccc1N1CCN(Cc2ccc(O)c3ncccc23)CC1 | -4 | 15* | 1 | 2 | -1 | 0 | 12
CC(=O)N=c1c(C#N)cc2c(=O)n3ccccc3nc2n1CCCOC(C)C | . | -9 | 3 | 15 | . | 12 | .
CCc1ccc(NC(=O)C2CCN(S(=O)(=O)c3cnc[nH]3)CC2)cc1 | 2 | 11 | 6 | -2 | -1 | 5 | .
CCCNS(=O)(=O)c1ccc2c(c1)n(C)c(=O)n2C | -10 | 16* | 5 | 6 | 0 | 6 | -4
O=C(Nc1cccc(C(=O)N2CCCCC2)c1)c1ccc(Cl)cc1 | 4 | 17* | 3 | 1 | -1 | -2 | 5
CCc1nc2ccc(C(=O)NCCc3ccccn3)cn2c1N(C)Cc1cccs1 | . | 0 | . | . | . | . | .
O=C(NC(c1ccc(Cl)cc1)c1cnccn1)C1CCN(CCCc2ccccc2)CC1 (stereo unspecified) | . | -8 | . | . | . | . | .
CC(CCl)n1c(=O)c2ccccc2n1S(C)(=O)=O (stereo unspecified) | . | -7 | . | . | . | . | .
CN(C)Cc1csc(NC(=O)Nc2ccccc2Oc2ccccc2)n1 | . | 86* | . | . | . | . | 6
COc1c(O)cccc1[C@@H](O)C1CCN(CCc2ccc(F)cc2)CC1 | 6 | 35* | 58* | 40 | 14 | 41* | 0
O=C1C2C3C=CC(C3)C2C(=O)N1c1ccccc1 (stereo unspecified) | -2 | 2 | -2 | 0 | 2 | 3 | .
O=C(COc1ccc(F)cc1Cl)Nc1ccc(N2CCOCC2)cc1N1CCOCC1 | -2 | 16* | 1 | -3 | 1 | -1 | 0
Cc1cc(C)c2c(c1)-c1cc(C)nn1C(c1ccc3c(c1)OCO3)N2 (stereo unspecified) | -2 | 21* | 8 | 4 | 0 | 4 | -1
C=CCn1c(=N)c(C(=O)NCCCOC)cc2c(=O)n3ccccc3nc21 | -5 | 0 | 4 | 3 | 0 | 3 | .
CCOc1ccc(NC(=O)CN(C)C(=O)C2CSC3(C)CCC(=O)N23)cc1OCC (stereo unspecified) | 0 | 3 | 7 | -2 | 0 | 2 | .
O=C(O)CC/C(=C\c1ccc2c(c1)OCO2)c1nc2ccccc2s1 | 1 | 26* | 28 | 9 | 0 | 13 | -17
COC(=O)c1[nH]c2cccc(OC)c2c1NC(=O)CCN1CCN(c2ccccc2OC)CC1 | 4 | 21* | -4 | 9 | -2 | -12 | 6

Bioassay records: PubChem BioAssay, several laboratories
